Values joined by “and” are separate entries in the source; they are usually repeats but may differ in a detail not shown here. Equal entries are not always repeated.
Tests used:
[1] = target: Glycogen synthase kinase-3 beta (Homo sapiens) (UniProt P49841); conditions: at 1 µM;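 further: reported values are mean percent inhibition of GSK3B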
[2] = target: Homeodomain-interacting protein kinase 1 (Homo sapiens) (UniProt Q86Z02); conditions: at 0.1 µM
[3] = target: Homeodomain-interacting protein kinase 1 (Homo sapiens) (UniProt Q86Z02); conditions: at 1 µM
[4] = target: T1, Homeodomain-interacting protein kinase 4 (Homo sapiens) (UniProt Q8NE63); conditions: at 0.1 µM
T1 sequence (whole entry): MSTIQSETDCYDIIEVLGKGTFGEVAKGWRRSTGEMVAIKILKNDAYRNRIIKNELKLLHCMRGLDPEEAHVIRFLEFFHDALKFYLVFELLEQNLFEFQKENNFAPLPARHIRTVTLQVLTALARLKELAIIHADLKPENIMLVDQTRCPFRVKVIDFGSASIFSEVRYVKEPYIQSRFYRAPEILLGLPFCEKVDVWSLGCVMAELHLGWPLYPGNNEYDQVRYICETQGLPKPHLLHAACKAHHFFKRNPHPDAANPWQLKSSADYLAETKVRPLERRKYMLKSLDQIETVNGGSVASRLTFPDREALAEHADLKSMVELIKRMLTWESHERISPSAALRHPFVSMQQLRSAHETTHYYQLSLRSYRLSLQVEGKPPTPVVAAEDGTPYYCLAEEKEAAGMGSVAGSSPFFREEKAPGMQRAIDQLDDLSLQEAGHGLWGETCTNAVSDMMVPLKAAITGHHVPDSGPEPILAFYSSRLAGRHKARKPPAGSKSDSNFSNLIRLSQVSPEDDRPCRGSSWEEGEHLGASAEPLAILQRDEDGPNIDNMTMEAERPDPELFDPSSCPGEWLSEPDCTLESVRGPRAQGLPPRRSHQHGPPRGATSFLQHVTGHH

[5] = target: T1, Homeodomain-interacting protein kinase 4 (Homo sapiens); conditions: at 1 µM
[6] = target: Mitogen-activated protein kinase 9 (Homo sapiens) (UniProt P45984); conditions: at 0.1 µM
Chain of Mitogen-activated protein kinase 9 (Homo sapiens) (P45984 whole entry, looked up): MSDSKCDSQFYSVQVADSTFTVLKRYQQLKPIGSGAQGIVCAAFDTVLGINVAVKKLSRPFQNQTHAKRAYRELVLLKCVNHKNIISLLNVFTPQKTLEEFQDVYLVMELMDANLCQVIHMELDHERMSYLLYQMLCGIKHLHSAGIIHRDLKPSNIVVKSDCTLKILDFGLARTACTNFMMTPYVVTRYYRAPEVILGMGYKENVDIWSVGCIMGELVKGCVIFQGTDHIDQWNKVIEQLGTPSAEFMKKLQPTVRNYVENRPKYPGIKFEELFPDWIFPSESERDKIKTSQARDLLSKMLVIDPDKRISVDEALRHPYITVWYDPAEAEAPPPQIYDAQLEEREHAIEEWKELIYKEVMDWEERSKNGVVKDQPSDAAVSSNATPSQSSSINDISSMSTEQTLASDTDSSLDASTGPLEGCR

[7] = target: Mitogen-activated protein kinase 9 (Homo sapiens) (UniProt P45984); conditions: at 1 µM
[8] = target: Mitogen-activated protein kinase 1 (Homo sapiens) (UniProt P28482); conditions: at 0.1 µM
Chain of Mitogen-activated protein kinase 1 (Homo sapiens) (P28482 whole entry): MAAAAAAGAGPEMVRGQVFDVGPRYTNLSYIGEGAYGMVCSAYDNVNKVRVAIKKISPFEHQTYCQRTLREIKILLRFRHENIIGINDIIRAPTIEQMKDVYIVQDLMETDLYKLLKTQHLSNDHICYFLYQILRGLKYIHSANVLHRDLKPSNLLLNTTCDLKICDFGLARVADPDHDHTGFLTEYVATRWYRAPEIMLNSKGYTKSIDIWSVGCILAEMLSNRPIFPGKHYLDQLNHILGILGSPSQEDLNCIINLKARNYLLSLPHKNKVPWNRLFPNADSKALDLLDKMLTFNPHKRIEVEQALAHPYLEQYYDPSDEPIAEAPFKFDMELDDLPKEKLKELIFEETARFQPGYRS

[9] = target: Mitogen-activated protein kinase 1 (Homo sapiens) (UniProt P28482); conditions: at 1 µM
[10] = target: Mitogen-activated protein kinase 3 (Homo sapiens) (UniProt P27361); conditions: at 0.1 µM;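 further: each value is a mean inhibition figure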
Chain of Mitogen-activated protein kinase 3 (Homo sapiens) (P27361 whole entry): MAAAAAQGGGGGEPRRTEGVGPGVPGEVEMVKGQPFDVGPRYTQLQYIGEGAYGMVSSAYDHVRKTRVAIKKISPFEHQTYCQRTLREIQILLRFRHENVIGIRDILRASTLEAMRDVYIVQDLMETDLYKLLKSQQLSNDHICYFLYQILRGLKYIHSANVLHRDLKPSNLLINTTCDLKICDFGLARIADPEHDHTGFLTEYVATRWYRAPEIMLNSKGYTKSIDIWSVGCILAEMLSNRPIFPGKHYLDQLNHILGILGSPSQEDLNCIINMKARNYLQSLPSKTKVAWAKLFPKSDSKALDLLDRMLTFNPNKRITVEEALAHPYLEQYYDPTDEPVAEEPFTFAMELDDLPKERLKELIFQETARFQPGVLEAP

Chain of Homeodomain-interacting protein kinase 1 (Homo sapiens) (Q86Z02 whole entry, looked up): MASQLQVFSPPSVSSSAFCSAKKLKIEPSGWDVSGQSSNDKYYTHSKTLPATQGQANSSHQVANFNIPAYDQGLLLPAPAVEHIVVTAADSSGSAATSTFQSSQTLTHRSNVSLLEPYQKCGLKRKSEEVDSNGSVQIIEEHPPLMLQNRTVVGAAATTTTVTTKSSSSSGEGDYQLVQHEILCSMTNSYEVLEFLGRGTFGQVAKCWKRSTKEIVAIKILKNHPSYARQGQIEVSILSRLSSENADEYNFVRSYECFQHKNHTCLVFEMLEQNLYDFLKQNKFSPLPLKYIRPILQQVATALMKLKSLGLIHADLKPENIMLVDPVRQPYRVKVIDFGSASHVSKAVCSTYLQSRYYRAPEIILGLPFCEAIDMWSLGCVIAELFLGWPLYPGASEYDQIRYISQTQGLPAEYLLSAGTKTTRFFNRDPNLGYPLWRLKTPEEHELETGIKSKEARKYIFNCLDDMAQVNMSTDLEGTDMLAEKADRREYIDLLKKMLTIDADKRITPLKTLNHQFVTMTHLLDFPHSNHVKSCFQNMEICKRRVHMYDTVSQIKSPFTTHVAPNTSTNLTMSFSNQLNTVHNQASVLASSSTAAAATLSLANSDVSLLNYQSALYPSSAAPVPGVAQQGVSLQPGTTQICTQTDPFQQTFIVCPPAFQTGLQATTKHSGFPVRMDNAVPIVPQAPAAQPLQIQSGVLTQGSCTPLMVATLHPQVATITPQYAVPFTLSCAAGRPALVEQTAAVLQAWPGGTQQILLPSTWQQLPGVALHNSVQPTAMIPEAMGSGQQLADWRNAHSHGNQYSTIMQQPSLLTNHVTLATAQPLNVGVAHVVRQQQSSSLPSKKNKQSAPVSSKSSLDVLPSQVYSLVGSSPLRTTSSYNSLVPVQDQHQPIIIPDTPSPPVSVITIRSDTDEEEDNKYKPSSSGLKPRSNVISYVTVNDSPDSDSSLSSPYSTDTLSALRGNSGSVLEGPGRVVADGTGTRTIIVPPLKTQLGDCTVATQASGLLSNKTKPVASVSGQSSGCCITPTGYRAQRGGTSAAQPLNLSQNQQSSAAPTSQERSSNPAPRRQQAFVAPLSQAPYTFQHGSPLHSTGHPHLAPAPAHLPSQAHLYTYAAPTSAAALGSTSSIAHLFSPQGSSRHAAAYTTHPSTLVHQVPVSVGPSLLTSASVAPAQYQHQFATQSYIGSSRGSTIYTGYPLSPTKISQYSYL
Chain of Glycogen synthase kinase-3 beta (Homo sapiens) (P49841 whole entry, looked up): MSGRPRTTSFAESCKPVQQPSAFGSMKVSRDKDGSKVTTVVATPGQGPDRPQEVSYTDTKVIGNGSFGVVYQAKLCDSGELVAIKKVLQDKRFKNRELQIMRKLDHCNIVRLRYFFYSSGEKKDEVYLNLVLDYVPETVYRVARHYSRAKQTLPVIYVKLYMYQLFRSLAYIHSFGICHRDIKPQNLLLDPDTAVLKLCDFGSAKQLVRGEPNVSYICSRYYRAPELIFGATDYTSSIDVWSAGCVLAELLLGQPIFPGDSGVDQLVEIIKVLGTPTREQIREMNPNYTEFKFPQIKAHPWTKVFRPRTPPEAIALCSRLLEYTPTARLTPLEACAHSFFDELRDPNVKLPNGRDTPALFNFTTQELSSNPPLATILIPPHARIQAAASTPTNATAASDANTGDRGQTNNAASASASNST

Structure (SMILES)	inhibition [1]	inhibition [2]	inhibition [3]	inhibition [4]	inhibition [5]	inhibition [6]	inhibition [7]	inhibition [8]	inhibition [9]	inhibition [10]
FC(F)(F)CNc1nccc(-c2cnn3ncccc23)n1	6.02%	0.25%	10.2%	-0.95%	3.01%	2.29%	4.42%	3.24%	5.24%	1.95%
Cc1cc(O)cc(C)c1/C=C/c1cncc(C(N)=O)c1	1.95%	0.55%	3.38%	0.22%	1.54%	1.69%	2.53%	1.25%	2.53%	0.31%
c1ccc(-c2n[nH]cc2-c2ccnc(-c3ccc(OCCn4ccnc4)cc3)c2)nc1	4.83%	-0.98%	-1.32%	-0.24%	2.03%	2.7%	8.69%	1.6%	1.52%	0.3%
Fc1cccc(COc2ccc(Nc3ncncc3C#Cc3ccccc3)cc2Cl)c1	6.26%	3.88%	4.2%	1.31%	1.7%	2.97%	7.96%	5.17%	4.95%	4.94%
c1cnn2ncc(-c3ccnc(NCCCN4CCOCC4)n3)c2c1	13%	-1.15%	6.02%	-0.89%	3.35%	3.34%	5.01%	2.95%	4.35%	2.48%
COc1ccc2ncn(-c3cc(O[C@H](C)c4ccccc4C(F)(F)F)c(C(N)=O)s3)c2c1	4.75%	-2.12%	2.1%	-0.89%	3.28%	0.32%	-1.29%	-1.88%	-0.49%	-0.86%
CS(=O)(=O)Nc1ccc(-c2ccc3c(NC(=O)C4CC4)n[nH]c3c2)cc1	5.37%	-0.91%	5.67%	0.27%	5.43%	2.01%	3.22%	4.95%	1.75%	2.3%
NS(=O)(=O)c1cccc(N/C=C2\C(=O)Nc3ccccc32)c1	19.7%	-0.03%	2.88%	0.43%	4.51%	7.2%	10.9%	2.99%	4.54%	1.72%
CN1CCN(Cc2ccc(-c3cc4ncnc(Nc5ccc(OCc6cccc(F)c6)c(Cl)c5)c4s3)o2)CC1	4.12% and 11.3%	-3.31% and 2.8%	0.3% and 2.78%	-0.43% and 2.01%	0.76% and 4.59%	0.58% and 7.12%	2.65% and 8.42%	9.37% and 6.21%	4.78% and 9.62%	2.39% and 7.04%
CN(c1ccc(NC(=O)NCCN2CCOCC2)cc1)c1ccnc(Nc2ccc(CS(C)(=O)=O)cc2)n1	5.02%	2.62%	5.06%	6.23%	31.9%	1.5%	3.59%	5.07%	8.36%	4.06%
CCCNc1cccc(-n2ncc3c(N/N=C/c4ccncc4)ncnc32)c1	68.7%	2.78%	13.5%	4.71%	27.7%	-0.25%	6.14%	1.61%	1.54%	1.28%
Nc1nccc(-c2c(-c3ccc(F)cc3)ncn2C2CCNCC2)n1	2.45% and 5.63%	-0.66% and 2.64%	7.61% and 4.5%	0.4% and 1.82%	8.1% and 1.64%			-4.78%	0.6% and 1.9%	-1.7% and 0.12%
CC1=C(C(=O)Nc2ccc3[nH]nc(C)c3c2)C(c2ccc(C(F)(F)F)cc2)CC(=O)N1 (configuration not stated)	10.3%	3.11%	7.43%	3.59%	7.18%	2.4%	3.81%	6.06%	35.1%	3.88%
Fc1ccc(Nc2nccc(-c3c(-c4ccc(C(F)(F)F)cc4)nn4ncccc34)n2)cc1F	3.82%	0.15%	4.43%	0.47%	3.47%	1.98%	3.63%	3.91%	4.05%	1.81%
Nc1ncnc2occ(-c3ccc(NC(=O)Nc4cc(C(F)(F)F)ccc4F)cc3)c12	17% and 5.38%	5.43% and -2.68%	37.4% and 21.6%	60.9% and 51.1%	78.3% and 77.3%	4.06% and -9.27%	21.3% and 4.35%	1.97% and -3.05%	1.72% and -1.67%	0.93% and 0.1%
COc1cc(N2CCN(C(C)C)CC2)ccc1Nc1nc(Nc2cccc(F)c2C(=O)O)c2cc[nH]c2n1	6.19%	4.97%	23.6%	5.89%	22.7%	26.4%	72.5%	5.18%	6.34%	5.83%

Structure (SMILES)	inhibition [1]	inhibition [2]	inhibition [3]	inhibition [4]	inhibition [5]	inhibition [6]	inhibition [7]	inhibition [8]	inhibition [9]	inhibition [10]
CN(C)CCNC(=O)Nc1ccc(N(C)c2ccnc(Nc3ccc(CS(C)(=O)=O)cc3)n2)cc1	4.47%	0.8%	4.6%	0.19%	3.28%	4.37%	5.22%	5.77%	4.8%	2.98%
OCCCNc1nccc(-c2c(-c3ccc(F)cc3)nn3cc(C(F)(F)F)ccc23)n1	31.2%	-0.49%	3.61%	3.13%	6.59%	14.8%	59.7%	1.24%	7.07%	1.68%
COc1ccc(Nc2ncc(-c3ccccc3)o2)cc1OC	33%	8.4%	28.6%	3.61%	22.6%	2.69%	8.77%	-0.07%	1.54%	1.12%
O=C(Nc1n[nH]c2nnc(-c3cccnc3)cc12)C1CC1	81.5%	33.6%	74%	0.58%	8.84%	0.33%	1.3%	0.58%	2.75%	0.53%
Nc1nonc1-c1nc2cnccc2n1C1CC1	68.1% and 62.1%	0.55% and 0.39%	17.3% and 12.3%	3.8% and -0.76%	11.1% and 7.82%	3.59% and 0.44%	6.52% and 2.72%	3.14% and 2.36%	7.51% and 3.94%	4.9% and 2.96%
CC1=C(C(=O)Nc2ccc3[nH]ncc3c2)C(c2ccc(F)cc2)N=C(c2ccc(C(F)(F)F)nc2)N1 (configuration not stated)	4.71%	0.16%	2.28%	0.68%	1.53%	1.61%	4.98%	-1.73%	3.17%	1.81%
COc1cc(N2CCN(C(C)C)CC2)ccc1Nc1nc(Nc2cccc3ncccc23)c2cc[nH]c2n1	5.17%	-1.1%	3.6%	1.11%	6.13%	0.17%	5.14%	-2.97%	-0.36%	-2.04%
Cc1ccc(-c2cc3c(NC(=O)C4CC4)ncnc3o2)cc1	38.2%	1.63%	9.22%	1.44%	7.28%	0.97%	5.49%	2.94%	4.73%	3%
NS(=O)(=O)c1ccc(N/N=C2\C(=O)Nc3cccc(CCc4ccncc4)c32)cc1	56.4%	-0.6%	2.62%	0.72%	1.64%	-0.3%	1.61%	0.92%	0.88%	-0.55%
O=C(O[C@H]1CN[C@H](C#Cc2cc3ncnc(Nc4ccc5c(cnn5Cc5ccccc5)c4)c3s2)C1)N1CCOCC1	3.77%	-3.77%	-1.24%	-1.27%	-0.32%	0.01%	0.13%	0.84%	-0.13%	-0.77%
CN1CCC(C(=O)Nc2n[nH]c3nc(-c4ccc(O)cc4)c(Br)cc23)CC1		2.86% and -1.65%	20.1% and 19.3%	0.89% and 1.06%	5.87% and 4.37%	5.88% and 4.7%	16.6% and 13.9%	6.51% and 1.55%	12.1% and 3.95%	5.16% and 1.61%
CC(C)c1ccc(-c2cc(-c3c[nH]nc3-c3ccccn3)ccn2)cc1	3.51%	-2.26%	0.99%	0.13%	3.76%	0.51%	2.5%	-0.73%	2.22%	0.86%
NS(=O)(=O)c1ccc(N/N=C2\C(=O)Nc3ccc(C(=O)NCc4ccncc4)cc32)cc1	77.1%	10.9%	42.5%	12.2%	45.9%	2.55%	8.96%	14.9%	55.3%	5.64%
COc1cc2c(cc1Nc1nc(Nc3cccc(F)c3C(N)=O)c3cc[nH]c3n1)N(C(=O)CN1CCN(C(C)C)CC1)CC2	3.89%	0.07%	21.8%	3.33%	15.4%	3.04%	18.2%	2.66%	7.45%	2.64%
N#Cc1cccc(Nc2ncc(-c3ccccc3)o2)c1	16.9%	3.5%	20.2%	6.92%	36.4%	1.32%	2.85%	1.39%	3.01%	2.87%
